# Experimental data from PubChem BioAssay (NCI).
# Compounds without any hit were thinned out: in the full panel of roughly 83,000, 20% have a hit.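 Growth was measured after 48 h exposure to one concentration of compound in 96-well plates. Values under 10 count as active.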 A number with no mark means an inactive call. Activity calls are given as the source filed them.
# Tests used:
# Assay in all cases: NCI-60 one-dose screen, 48 h (100 = growth as untreated, 0 = no growth, -100 = all killed)
# HCT-15 colon = settings: 10 µM unless noted
# HT29 colon = settings: 10 µM unless noted
# SNB-75 CNS = settings: 10 µM unless noted
# SNB-19 CNS = settings: 10 µM unless noted
# U251 CNS = settings: 10 µM unless noted
# PC-3 prostate = settings: 10 µM unless noted
# UACC-62 melanoma = settings: 10 µM unless noted
# LOX IMVI melanoma = settings: 10 µM
# SK-MEL-28 melanoma = settings: 10 µM unless noted
# SK-MEL-2 melanoma = settings: 10 µM unless noted
# EKVX NSCLC = settings: 10 µM unless noted
# SN12C renal = settings: 10 µM unless noted
# UO-31 renal = settings: 10 µM unless noted
# TK-10 renal = settings: 10 µM unless noted
# ACHN renal = settings: 10 µM unless noted
# CAKI-1 renal = settings: 10 µM unless noted
# A498 renal = settings: 10 µM unless noted
# CCRF-CEM leukemia = settings: 10 µM unless noted
# SK-MEL-5 melanoma = settings: 10 µM unless noted
# MOLT-4 leukemia = settings: 10 µM unless noted
SMILES,growth (HCT-15 colon),growth (HT29 colon),growth (SNB-75 CNS),growth (SNB-19 CNS),growth (U251 CNS),growth (PC-3 prostate),growth (UACC-62 melanoma),growth (LOX IMVI melanoma),growth (SK-MEL-28 melanoma),growth (SK-MEL-2 melanoma),growth (EKVX NSCLC),growth (SN12C renal),growth (UO-31 renal),growth (TK-10 renal),growth (ACHN renal),growth (CAKI-1 renal),growth (A498 renal),growth (CCRF-CEM leukemia),growth (SK-MEL-5 melanoma),growth (MOLT-4 leukemia)
O=C1C(=Nc2ccc(F)c(Cl)c2)c2cccc3cccc1c23,8.52% (active),5.96% (active),66.5%,71.2%,24.7%,77.9%,52.8%,46.9%,57.9%,97.5%,75.5%,57.3%,38.2%,111%,32.2%,55.4%,118%,6.25% (active),–,–
NS(=O)(=O)c1ccc(-n2cc(-c3cccc(NC(=O)c4ccc(Cl)c(C(F)(F)F)c4)c3)nn2)cc1,41.6%,9.41% (active),5.75% (active),32.3%,-54.8% (active),17.7%,35%,-33.3% (active),-14.5% (active),78.3%,46.5%,34.3%,51%,48.7%,23.2%,33.2%,91.1%,28.3%,–,–
Cc1ccc(-c2nnc3ccc(N/N=C/c4ccccc4)nn23)cc1,69.2%,118%,-17% (active),86.6%,75.1%,89.3%,98.4%,47.5%,95.7%,102%,76.9%,101%,84.5%,104%,95.4%,83.3%,105%,88.8%,–,–
COc1ccc(C(=O)/C=C/c2ccccc2Cl)cc1S(N)(=O)=O,92.9%,109%,107%,97.4%,109%,106%,92.9%,105%,103%,–,97.3%,97.2%,84.9%,97.6%,101%,102%,119%,111%,–,–
Cc1cc(C)n(-c2ccc3nnc(-c4ccccc4)n3n2)n1,86.4%,115%,94.4%,98.3%,102%,104%,99.9%,77.3%,122%,114%,88.5%,94.2%,-77.9% (active),95%,104%,74.7%,107%,112%,–,–
CN1CCN(c2ccc3c(c2)nc(NNC(=O)c2cnccn2)c2cccn23)CC1,-51% (active),6.95% (active),28.7%,20%,-19.1% (active),11.7%,-17.9% (active),-43.8% (active),-15% (active),-69% (active),-46.8% (active),0.109% (active),-77.9% (active),–,-85.8% (active),-74% (active),-84.7% (active),13.8%,–,–
CCN1CCN(Cc2ccc(C(=O)Nc3cccc(C#Cc4cccc5[nH]nc(N)c45)c3)cc2C(F)(F)F)CC1,-87.6% (active),-10.5% (active),-62% (active),-88.7% (active),-94.6% (active),-14% (active),-74.7% (active),-92.6% (active),-95% (active),-80.7% (active),-93.1% (active),-76.1% (active),-94.2% (active),–,-98.2% (active),-91.7% (active),-84.6% (active),3.6% (active),–,–
N#Cc1c(NCc2ccccc2)n[nH]c1Nc1ccccc1,42.4%,84.3%,57.4%,54.8%,45.9%,40.1%,64.9%,58.4%,79.1%,20.7%,52.8%,50.8%,38.5%,75.5%,38.1%,33.4%,79%,18.3%,–,–
COc1ccc(C(=O)/C=C/c2cc3c(cc2Br)OCO3)cc1S(N)(=O)=O,-40.4% (active),0.446% (active),2.3% (active),6.32% (active),-95.1% (active),2.21% (active),39.2%,-85.5% (active),27.6%,89.2%,4.57% (active),-12.5% (active),-44.5% (active),16.8%,-23% (active),-20.2% (active),88.7%,5.43% (active),–,–
CC(=O)NNc1ccc2nnc(-c3ccccc3)n2n1,103%,129%,90.3%,97.3%,101%,107%,98.6%,99.3%,107%,102%,95.9%,97.1%,88.5%,–,104%,90.9%,108%,108%,–,–
N#Cc1c(-c2cccc3ccccc23)cc(-c2cccc(OCC(=O)O)c2)[nH]c1=O,100%,102%,73.7%,97.1%,103%,91.7%,–,–,–,115%,93.5%,96.8%,71.3%,104%,100%,74.2%,99.3%,96.8%,100%,85.7%
Cc1ccc(NC(=O)CN2CCN(c3ncnc4c3cnn4-c3ccccc3)CC2)cc1,50.3%,93.8%,103%,–,86.5%,65.5%,69.3%,23.3%,86.5%,87.8%,81%,74.6%,63%,152%,-32.7% (active),77.8%,104%,78.4%,77.6%,68.1%
CN(C)CCn1c2ccccc2c2nc3cc(C(F)(F)F)ccc3nc21,19.4%,27.6%,44.5%,36.4%,38.1%,–,–,–,44.4%,56.4%,64.3%,21.7%,11.9%,108%,13.5%,11%,75.8%,–,28.3%,23.8%
Cc1nc(Nc2ccccn2)sc1C(=O)CC(SCC(=O)Nc1ccc(Cl)cc1)c1ccccc1F (configuration not stated),2.33% (active),-28.4% (active),16.5%,–,-21.1% (active),43.2%,-10.6% (active),-22.5% (active),24.1%,-27.1% (active),36.5%,-15.1% (active),30.3%,6.79% (active),24.6%,15.3%,45.3%,12.4%,4.3% (active),23.7%
C#CCOc1cc(N(CC)CC)ccc1C(C(=O)NC(C)(C)C)N(C(=O)C1CCc2cc(F)ccc2O1)c1cc(C)cc(C)c1 (configuration not stated),31.9%,40.4%,45.7%,–,19.5%,13.2%,33.8%,32.5%,62.9%,-14.6% (active),33.3%,30.9%,23.2%,50.3%,22.7%,27.9%,45.8%,36.3%,44.7%,16%
COc1ccc(NC(=O)Cn2c(/C=C/c3cccc([N+](=O)[O-])c3)nc3ccccc3c2=O)cc1,78.2%,88%,1.99% (active),72.9%,36.1%,94%,51.5%,50.8%,–,106%,87.8%,76.1%,22.9%,72.7%,20.3%,49.9%,92.8%,92.3%,–,–
COc1ccc(C(=O)/C=C/c2ccc(OC)c(OCc3ccccc3)c2)cc1OC,1.81% (active),5.47% (active),39.7%,–,7.69% (active),25.1%,14.8%,-26% (active),39.8%,55.8%,25.2%,7.92% (active),19.3%,20.5%,21.8%,39.4%,108%,12.9%,31.9%,8.07% (active)
